Records with an inconclusive call do not appear. Active and inactive are the calls of the source. The calls were made as follows, unless noted: active = hit-call score of the fitted dose curve at least 0.9, where 1 is the maximum; inconclusive = response in the unintended direction; inactive = score below 0.9.
Columns and labels:
[1] = ATG_TGFb_CIS: Attagene CIS-FACTORIAL HepG2 Assay for human Transforming Growth Factor (TGF) (AID 2282967; active = hit-call score of the fitted dose curve at least 0.9, where 1 is the maximum; inactive = score below 0.9); conditions: HepG2 Attagene CIS TGFb reporter, mRNA transcription; actives raise or lower the signal
Method in brief: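 Bidirectional fitting relative to DMSO gave the endpoint. Underlying data: reporter mRNA from HepG2 cells carrying transiently transfected cis-regulated reporter constructs, harvested 24 h after dosing and analyzed by RT-PCR and capillary electrophoresis.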

[2] = ATG_VDRE_CIS: Attagene CIS-FACTORIAL HepG2 Assay for human Vitamin D Receptor Element (VDRE) (AID 2282968; active = hit-call score of the fitted dose curve at least 0.9, where 1 is the maximum; inactive = score below 0.9); conditions: HepG2 VDRE cis-reporter transcription, actives raise or lower the signal
Method in brief: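 Cell-based multiplexed reporter format in human liver HepG2 cells, 24 h post-dose. Fluorescence from capillary electrophoresis of reporter cDNA gives the signal, with DMSO as negative control and baseline.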

[3] = target: Estrogen receptor (Homo sapiens) (UniProt P03372); experiment: ATG_ERa_TRANS: Attagene TRANS-FACTORIAL HepG2 Assay for human Estrogen Receptor alpha (ERa) (AID 2282970); conditions: HepG2 Attagene TRANS ERa GAL4 reporter, mRNA
Sequence of Estrogen receptor (Homo sapiens) (P03372 whole entry, looked up, the tested form may be a part): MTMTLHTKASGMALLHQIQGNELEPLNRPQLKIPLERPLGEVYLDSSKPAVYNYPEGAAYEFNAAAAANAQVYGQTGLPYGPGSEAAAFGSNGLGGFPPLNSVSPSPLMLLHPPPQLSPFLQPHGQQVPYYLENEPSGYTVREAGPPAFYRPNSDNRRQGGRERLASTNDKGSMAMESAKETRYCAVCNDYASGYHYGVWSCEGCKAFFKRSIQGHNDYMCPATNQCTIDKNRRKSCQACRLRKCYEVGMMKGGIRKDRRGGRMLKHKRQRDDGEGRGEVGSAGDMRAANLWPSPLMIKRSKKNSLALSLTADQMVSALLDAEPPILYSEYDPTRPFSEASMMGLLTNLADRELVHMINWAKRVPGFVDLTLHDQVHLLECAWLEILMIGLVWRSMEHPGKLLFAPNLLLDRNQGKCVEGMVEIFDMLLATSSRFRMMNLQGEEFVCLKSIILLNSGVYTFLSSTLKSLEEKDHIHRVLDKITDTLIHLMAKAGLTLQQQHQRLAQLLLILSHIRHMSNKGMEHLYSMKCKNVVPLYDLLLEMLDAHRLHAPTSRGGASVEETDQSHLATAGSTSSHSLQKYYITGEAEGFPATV
Method in brief: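 Human liver HepG2, transient transfection of multiple GAL4-UAS reporter units; TRANS format (exogenous NR-Gal4 chimera). 24 h dosing. Readout: reporter mRNA, RT-PCR, 6-FAM primer extension, HpaI digest, capillary electrophoresis. Positive direction vs DMSO.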

[4] = target: X-box-binding protein 1 (Homo sapiens) (UniProt P17861); experiment: ATG_Xbp1_CIS: Attagene CIS-FACTORIAL HepG2 Assay for human X-box Binding Protein 1 (XBP1) (AID 2282972; active = hit-call score of the fitted dose curve at least 0.9, where 1 is the maximum; inactive = score below 0.9); conditions: HepG2 XBP1 cis-element reporter, Attagene multiplex; actives raise or lower the signal
Sequence of X-box-binding protein 1 (Homo sapiens) (P17861 whole entry, looked up): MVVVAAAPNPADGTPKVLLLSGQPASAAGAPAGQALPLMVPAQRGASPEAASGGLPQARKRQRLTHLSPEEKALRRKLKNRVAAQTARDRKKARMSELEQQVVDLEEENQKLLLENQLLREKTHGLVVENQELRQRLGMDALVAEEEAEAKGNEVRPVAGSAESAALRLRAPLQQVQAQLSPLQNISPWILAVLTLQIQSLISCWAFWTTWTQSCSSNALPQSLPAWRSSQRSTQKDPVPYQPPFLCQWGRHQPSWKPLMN
Method in brief: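 After a 24-hour chemical exposure of HepG2 cells carrying cis-regulated reporters, reporter mRNA levels are assessed. Quantification uses RT-PCR, 6-FAM labelling and capillary electrophoresis. Gain- or loss-of-signal is fitted against DMSO.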

[5] = ATG_M_19_TRANS: Attagene TRANS-FACTORIAL HepG2 Assay for M19 Transcription Factor (Internal Marker) (AID 2282974); conditions: HepG2 Attagene TRANS-FACTORIAL M19 internal marker reporter
Method in brief: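 24 h chemical exposure of transiently transfected HepG2 (MRTU library). RNA → oligo(dT) RT → PCR → 6-FAM labelling → HpaI cut → CE fluorescence. Positive-direction fit vs DMSO baseline; background internal-marker readout.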

[6] = ATG_GAL4_TRANS: Attagene TRANS-FACTORIAL HepG2 Assay for GAL4 (Internal Marker) (AID 2282976); conditions: HepG2 Attagene TRANS GAL4 internal marker reporter
Method in brief: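 First, HepG2 cells were transfected with reporter units under GAL4-UAS control. Next, they were treated with chemical for 24 h. Finally, RNA was reverse-transcribed, PCR-amplified, FAM-labelled and resolved by capillary electrophoresis, with induction scored against DMSO.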

[7] = target: Glucocorticoid receptor (Homo sapiens) (UniProt P04150); experiment: ATG_GR_TRANS: Attagene TRANS-FACTORIAL HepG2 Assay for human Glucocorticoid Receptor (GR) (AID 2282978); conditions: HepG2 Attagene TRANS GR reporter, mRNA transcription;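 also: activators score as hits since higher reporter transcript over DMSO is fitted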
Sequence of Glucocorticoid receptor (Homo sapiens) (P04150 whole entry, looked up, the tested form may be a part): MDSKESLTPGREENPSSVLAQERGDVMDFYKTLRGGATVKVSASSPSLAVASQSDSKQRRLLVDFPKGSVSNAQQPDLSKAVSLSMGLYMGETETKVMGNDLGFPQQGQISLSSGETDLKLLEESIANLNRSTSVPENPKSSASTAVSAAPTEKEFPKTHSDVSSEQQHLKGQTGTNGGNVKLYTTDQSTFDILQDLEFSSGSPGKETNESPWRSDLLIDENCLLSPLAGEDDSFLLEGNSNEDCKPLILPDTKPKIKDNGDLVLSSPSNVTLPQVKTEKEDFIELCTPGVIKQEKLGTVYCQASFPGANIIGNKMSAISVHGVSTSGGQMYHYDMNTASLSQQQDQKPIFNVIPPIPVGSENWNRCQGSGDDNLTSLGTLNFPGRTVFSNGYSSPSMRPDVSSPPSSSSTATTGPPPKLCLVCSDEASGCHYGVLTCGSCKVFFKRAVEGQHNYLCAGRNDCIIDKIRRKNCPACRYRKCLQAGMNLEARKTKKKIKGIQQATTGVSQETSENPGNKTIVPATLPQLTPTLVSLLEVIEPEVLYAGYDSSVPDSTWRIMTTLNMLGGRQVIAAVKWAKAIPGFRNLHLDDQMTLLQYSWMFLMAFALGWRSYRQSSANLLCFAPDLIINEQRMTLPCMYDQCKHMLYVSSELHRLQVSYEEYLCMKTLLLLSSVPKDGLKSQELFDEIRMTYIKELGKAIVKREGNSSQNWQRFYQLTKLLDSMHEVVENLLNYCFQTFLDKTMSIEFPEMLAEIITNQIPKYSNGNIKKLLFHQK
Method in brief: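 Transient MRTU transfection of HepG2 (GAL4-UAS reporters, exogenous NR-GAL4 chimeras), 24 h dosing. Readout: reporter transcript via RT-PCR + capillary electrophoresis fluorescence. Positive direction vs DMSO baseline.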

[8] = target: Bile acid receptor (Homo sapiens) (UniProt Q96RI1); experiment: ATG_FXR_TRANS: Attagene TRANS-FACTORIAL HepG2 Assay for Farnesoid X Receptor (FXR) (AID 2282979); conditions: HepG2 Attagene TRANS FXR-GAL4 reporter transcription;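 also: hits raise reporter mRNA above DMSO so AC50 marks FXR activation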
Sequence of Bile acid receptor (Homo sapiens) (Q96RI1 whole entry, looked up, the tested form may be a part): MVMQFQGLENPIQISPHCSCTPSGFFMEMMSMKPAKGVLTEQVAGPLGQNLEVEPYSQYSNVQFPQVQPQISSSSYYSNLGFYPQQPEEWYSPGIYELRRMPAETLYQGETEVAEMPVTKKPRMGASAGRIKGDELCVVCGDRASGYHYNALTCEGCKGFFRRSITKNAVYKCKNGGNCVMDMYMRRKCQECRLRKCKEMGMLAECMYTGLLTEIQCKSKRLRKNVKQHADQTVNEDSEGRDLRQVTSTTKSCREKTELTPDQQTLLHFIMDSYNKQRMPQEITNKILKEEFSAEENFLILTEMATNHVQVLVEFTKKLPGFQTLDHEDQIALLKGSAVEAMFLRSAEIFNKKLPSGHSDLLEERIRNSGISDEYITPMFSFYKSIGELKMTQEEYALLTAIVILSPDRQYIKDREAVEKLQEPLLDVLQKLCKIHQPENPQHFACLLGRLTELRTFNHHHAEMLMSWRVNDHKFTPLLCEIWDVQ
Method in brief: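 Transient transfection of HepG2 with multiplexed GAL4-UAS reporter units; exogenous FXR-GAL4 chimera. Dose 24 h → TriZol RNA → oligo(dT) RT → PCR, 6-FAM primer extension, HpaI cut → CE. Gain vs DMSO.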

[9] = ATG_M_32_TRANS: Attagene TRANS-FACTORIAL HepG2 Assay for M32 Transcription Factor (Internal Marker) (AID 2282984); conditions: HepG2 Attagene TRANS M32 internal marker reporter;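 also: transcript level of a background control reporter unit measured by RT-PCR and capillary electrophoresis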
Method in brief: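 Capillary electrophoresis of 6-FAM-labelled reporter fragments gives the signal; data fitted for gain over DMSO negative control. Source: HepG2 cells bearing transient multiple reporter transcription units, 24 h exposure.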

[10] = target: Transcriptional activator Myb (Homo sapiens) (UniProt P10242); experiment: ATG_Myb_CIS: Attagene CIS-FACTORIAL HepG2 Assay for human Myeloblastosis (Myb) Proto-Oncogene Transcription Factor (AID 2282986; active = hit-call score of the fitted dose curve at least 0.9, where 1 is the maximum; inactive = score below 0.9); conditions: HepG2 Attagene CIS-FACTORIAL Myb reporter transcription; actives raise or lower the signal
Sequence of Transcriptional activator Myb (Homo sapiens) (P10242 whole entry, looked up): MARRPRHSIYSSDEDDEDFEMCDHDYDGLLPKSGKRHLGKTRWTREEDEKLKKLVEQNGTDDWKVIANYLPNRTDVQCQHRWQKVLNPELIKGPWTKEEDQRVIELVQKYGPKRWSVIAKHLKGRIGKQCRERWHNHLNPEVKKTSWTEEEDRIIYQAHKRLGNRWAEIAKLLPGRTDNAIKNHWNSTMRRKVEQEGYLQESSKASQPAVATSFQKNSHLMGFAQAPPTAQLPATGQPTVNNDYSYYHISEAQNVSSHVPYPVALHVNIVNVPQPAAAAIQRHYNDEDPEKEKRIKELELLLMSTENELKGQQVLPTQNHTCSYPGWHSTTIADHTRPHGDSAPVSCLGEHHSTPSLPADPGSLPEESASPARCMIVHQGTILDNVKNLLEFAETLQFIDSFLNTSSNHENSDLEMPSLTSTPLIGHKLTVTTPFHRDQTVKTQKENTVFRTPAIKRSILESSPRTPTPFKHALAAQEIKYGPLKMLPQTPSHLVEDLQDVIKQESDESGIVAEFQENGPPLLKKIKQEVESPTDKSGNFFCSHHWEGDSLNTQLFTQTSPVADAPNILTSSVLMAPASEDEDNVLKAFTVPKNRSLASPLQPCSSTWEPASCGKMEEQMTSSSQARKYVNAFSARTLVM
Method in brief: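 HepG2, transient MRTU transfection (cis-element promoters, endogenous TF activity), 24 h compound exposure. Readout: reporter mRNA via RT-PCR, 6-FAM labeling, HpaI digest, capillary electrophoresis. Gain/loss fit vs DMSO.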

[11] = target: Nuclear respiratory factor 1 (Homo sapiens) (UniProt Q16656); experiment: ATG_NRF1_CIS: Attagene CIS-FACTORIAL HepG2 Assay for human Nuclear Respiratory Factor 1 (NRF1) Orphan Gene (AID 2282987; active = hit-call score of the fitted dose curve at least 0.9, where 1 is the maximum; inactive = score below 0.9); conditions: HepG2 NRF1 cis-element reporter, Attagene multiplex; actives raise or lower the signal
Sequence of Nuclear respiratory factor 1 (Homo sapiens) (Q16656 whole entry, looked up): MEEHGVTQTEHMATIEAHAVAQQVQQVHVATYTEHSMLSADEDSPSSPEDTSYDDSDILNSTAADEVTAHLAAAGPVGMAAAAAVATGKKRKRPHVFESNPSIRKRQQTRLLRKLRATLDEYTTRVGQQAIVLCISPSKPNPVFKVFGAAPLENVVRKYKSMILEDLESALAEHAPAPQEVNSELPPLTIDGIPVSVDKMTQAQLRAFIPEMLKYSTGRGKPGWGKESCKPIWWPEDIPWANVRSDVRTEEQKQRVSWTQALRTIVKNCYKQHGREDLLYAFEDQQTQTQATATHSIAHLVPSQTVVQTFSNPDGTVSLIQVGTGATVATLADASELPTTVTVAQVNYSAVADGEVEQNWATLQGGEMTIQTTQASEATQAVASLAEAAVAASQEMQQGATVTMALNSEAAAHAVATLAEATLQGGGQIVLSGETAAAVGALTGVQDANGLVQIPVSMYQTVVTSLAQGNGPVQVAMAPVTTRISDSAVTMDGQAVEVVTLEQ
Method in brief: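 Endogenous NRF1-driven reporter transcription measured in transiently transfected human HepG2 liver cells. Readout: reporter mRNA by RT-PCR and capillary electrophoresis with fluorescence detection, 24 h post-dosing. Gain or loss of signal fitted relative to DMSO baseline.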

[12] = target: Oxysterols receptor LXR-alpha (Homo sapiens) (UniProt Q13133); experiment: ATG_LXRa_TRANS: Attagene TRANS-FACTORIAL HepG2 Assay for human Liver X Receptor alpha (LXRa) (AID 2282980); conditions: HepG2 Attagene TRANS reporter, LXRa transactivation
Sequence of Oxysterols receptor LXR-alpha (Homo sapiens) (Q13133 whole entry, looked up, the tested form may be a part): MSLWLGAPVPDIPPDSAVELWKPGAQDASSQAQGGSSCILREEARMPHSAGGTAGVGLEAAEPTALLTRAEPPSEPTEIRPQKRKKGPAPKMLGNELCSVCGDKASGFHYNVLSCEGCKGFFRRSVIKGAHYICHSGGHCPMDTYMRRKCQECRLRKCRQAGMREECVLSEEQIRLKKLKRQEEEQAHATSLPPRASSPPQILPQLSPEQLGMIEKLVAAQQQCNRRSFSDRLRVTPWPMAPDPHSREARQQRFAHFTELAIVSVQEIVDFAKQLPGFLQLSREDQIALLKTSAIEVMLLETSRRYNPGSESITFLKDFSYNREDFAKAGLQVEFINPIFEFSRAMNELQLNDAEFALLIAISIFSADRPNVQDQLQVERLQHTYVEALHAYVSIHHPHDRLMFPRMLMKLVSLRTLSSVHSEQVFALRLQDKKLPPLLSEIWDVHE
Method in brief: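 Transfect HepG2 with GAL4-UAS multiplex reporter constructs (TRANS format, chimeric receptor-GAL4); treat 24 h; extract RNA, reverse-transcribe, PCR-amplify, FAM-label, HpaI-digest; resolve fragments by capillary electrophoresis. Upward response vs DMSO.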

[13] = target: Nuclear receptor subfamily 4 group A member 2 (Homo sapiens) (UniProt P43354); experiment: ATG_NURR1_TRANS: Attagene TRANS-FACTORIAL HepG2 Assay for human Nuclear Receptor Related Protein 1 (NURR1) (AID 2282985); conditions: HepG2 Attagene TRANS reporter, mRNA readout
Sequence of Nuclear receptor subfamily 4 group A member 2 (Homo sapiens) (P43354 whole entry, looked up): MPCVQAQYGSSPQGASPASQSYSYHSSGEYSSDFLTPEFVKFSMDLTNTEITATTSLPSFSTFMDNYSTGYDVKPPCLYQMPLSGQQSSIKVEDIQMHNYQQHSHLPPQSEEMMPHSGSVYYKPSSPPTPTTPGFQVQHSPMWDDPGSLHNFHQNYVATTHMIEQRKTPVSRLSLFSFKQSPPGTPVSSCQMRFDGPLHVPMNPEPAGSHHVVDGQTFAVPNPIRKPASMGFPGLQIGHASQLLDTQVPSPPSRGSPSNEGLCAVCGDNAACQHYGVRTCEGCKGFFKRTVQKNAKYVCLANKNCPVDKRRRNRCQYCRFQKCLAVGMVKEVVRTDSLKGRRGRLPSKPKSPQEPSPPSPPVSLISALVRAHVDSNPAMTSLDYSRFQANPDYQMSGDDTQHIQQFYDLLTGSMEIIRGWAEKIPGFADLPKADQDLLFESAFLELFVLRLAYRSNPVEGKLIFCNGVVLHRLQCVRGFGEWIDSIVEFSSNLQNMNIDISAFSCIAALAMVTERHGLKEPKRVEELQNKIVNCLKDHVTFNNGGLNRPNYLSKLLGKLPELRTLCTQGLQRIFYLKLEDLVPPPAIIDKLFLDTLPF
Method in brief: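 HepG2 / transient MRTU transfection / 24 h compound exposure / RT-PCR + CE fluorescence of reporter mRNA / gain-of-signal vs DMSO.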

[14] = target: Steroid hormone receptor ERR1 (Homo sapiens) (UniProt P11474); experiment: ATG_ERRa_TRANS: Attagene TRANS-FACTORIAL HepG2 Assay for human Estrogen-Related Receptor alpha (ERRa) (AID 2282971); conditions: HepG2 Attagene TRANS reporter, ERRa transactivation
Method in brief: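 Reporter transcript induction was quantified by RT-PCR and capillary electrophoresis of FAM-labelled, HpaI-cut products after 24 h treatment of HepG2 cells carrying transiently transfected GAL4-UAS reporter units and an exogenous ERRa-Gal4 fusion; activity scored as increase over DMSO.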

[15] = target: Oxysterols receptor LXR-beta (Homo sapiens) (UniProt P55055); experiment: ATG_LXRb_TRANS: Attagene TRANS-FACTORIAL HepG2 Assay for human Liver X Receptor beta (LXRb) (AID 2282981); conditions: HepG2 Attagene TRANS GAL4-LXRb reporter, mRNA
Sequence of Oxysterols receptor LXR-beta (Homo sapiens) (P55055 whole entry, looked up, the tested form may be a part): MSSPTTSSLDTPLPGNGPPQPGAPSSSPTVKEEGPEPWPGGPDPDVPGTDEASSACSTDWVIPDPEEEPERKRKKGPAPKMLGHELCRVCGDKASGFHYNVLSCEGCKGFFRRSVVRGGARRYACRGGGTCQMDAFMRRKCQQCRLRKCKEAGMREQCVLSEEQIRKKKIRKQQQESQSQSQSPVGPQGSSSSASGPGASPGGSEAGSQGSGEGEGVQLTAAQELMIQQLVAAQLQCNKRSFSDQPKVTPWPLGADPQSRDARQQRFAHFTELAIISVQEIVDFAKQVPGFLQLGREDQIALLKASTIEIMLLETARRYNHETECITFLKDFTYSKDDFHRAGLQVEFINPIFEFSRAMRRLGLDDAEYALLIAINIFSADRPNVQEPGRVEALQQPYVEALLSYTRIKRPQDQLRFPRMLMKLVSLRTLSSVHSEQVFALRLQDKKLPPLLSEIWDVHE
Method in brief: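 Gain-of-signal mRNA reporter endpoint, DMSO as negative control. Transiently transfected HepG2 cells carrying the NR-Gal4 chimera and GAL4-UAS reporter units were treated 24 h; transcripts quantified by RT-PCR and capillary electrophoresis fluorescence.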

[16] = ATG_M_06_TRANS: Attagene TRANS-FACTORIAL HepG2 Assay for M06 Transcription Factor (Internal Marker) (AID 2282983); conditions: HepG2 Attagene TRANS M06 internal marker reporter
Method in brief: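 Transfect HepG2 with MRTUs → dose compounds 24 h → isolate RNA, oligo(dT) RT → PCR with reporter primers → 6-FAM primer extension → HpaI digest → CE fragment analysis. Positive direction vs DMSO.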

[17] = target: Hepatocyte nuclear factor 4-alpha (Homo sapiens) (UniProt P41235); experiment: ATG_HNF4a_TRANS: Attagene TRANS-FACTORIAL HepG2 Assay for human Hepatocyte Nuclear Factor 4 alpha (HNF4a) (AID 2282982); conditions: HepG2 HNF4a transactivation reporter, mRNA readout
Method in brief: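 Gain-of-signal mRNA induction, relative to DMSO vehicle, was read after 24 h compound treatment of HepG2 cells bearing transfected GAL4-UAS reporters. Detection used RT-PCR, 6-FAM primer extension and capillary electrophoresis.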

Measured: AC50

CC(C)(OO)c1ccccc1
active: [3] 100 µM
inactive: [1] | [2] | [4] | [5] | [6] | [7] | [8] | [9] | [10] | [11]

Fc1ccc(C2(Cn3cncn3)OC2c2ccccc2Cl)cc1 (configuration not stated)
active: [2] 12.3 µM
inactive: [1] | [3] | [4] | [5] | [7] | [8] | [12] | [13] | [11]

CC1(C)CCC(Cc2ccc(Cl)cc2)C1(O)Cn1cncn1 (configuration not stated)
inactive: [1] | [14] | [4] | [5] | [6] | [8] | [12] | [15] | [16] | [9] | [13] | [10] | [11]
active: [2] 17.7 µM | [3] 5.3 µM

COC[C@H](C)N(C(=O)CCl)c1c(C)csc1C
inactive: [1] | [3] | [14] | [4] | [8] | [15] | [16] | [9] | [13] | [11]
active: [2] 47.3 µM

C(=NC1CCCCC1)=NC1CCCCC1
active: [2] 3.69 µM | [4] 1.97 µM
inactive: [1] | [3] | [5] | [12] | [17] | [16] | [10] | [11]

Reference: PubChem BioAssay (EPA / NIEHS)
